Assay results: PubChem BioAssay
Active and inactive are the calls of the source.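 How the source made its calls: active means z-score of at least 1.8 in each of two replicates, scored against plate mean and spread of sample wells; inactive means the rest.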

experiment: survival rescue of mitochondrial mutant cells in low glucose, primary screen, MELAS cybrids, Rieske KO mouse fibroblasts, CellTiter-Glo (AID 1508586); conditions: Rieske KO mouse fibroblast survival, CellTiter-Glo 72 h;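 further: test concentration not given here; z relative to plate mean and SD of compound and empty wells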

| Compound | z-score |
| --- | --- |
| CCn1nc(C(=O)N2CCCCC2)c2c1CCC(NCc1ccc3c(c1)OCO3)C2 (stereo not given) | 0.426 |
| CN(C)C1CCN(C(=O)c2cc(-c3ccccc3)cc(S(=O)(=O)N3CCSCC3)c2)C1 (stereo not given) | 0.00446 |
| COc1ccc(CCNC2CCc3c(c(C(=O)N(C)C)nn3CC3CCCCC3)C2)cc1 (stereo not given) | 0.349 |
| COC1CN(C(=O)Cn2nc(-c3ccccc3)c3ccccc3c2=O)CC(=O)N(Cc2ccccc2)C1 (stereo not given) | 0.0204 |
| C=CCn1nc(C(=O)N2CCCC2)c2c1CCC(NCc1ccccc1OC(F)(F)F)C2 (stereo not given) | 0.327 |
| COCCN1C(=O)N(C(C)C)C(=O)C12CCN(Cc1c(F)cccc1Cl)CC2 | -0.375 |
| O=C1N[C@H](Cc2ccc(O)cc2)C(=O)N2CCN(C(=O)c3cccc4ccccc34)C[C@H]12 | -0.378 |
| COCC(=O)Nc1c(C(=O)OC)n(CCC(C)C)c2ncc(NC(C)CCn3cccn3)cc12 (stereo not given) | 4.41 |
| COc1cc(CN2CCc3c(cc(Cc4ccccc4C)c(=O)n3CC3CC3)C2)ccc1O | -0.319 |
| COc1ccc(-c2cc3c(n(C)c2=O)CCN(C2CCSC2)C3)c2ccc(C)nc12 (stereo not given) | -0.332 |
| Cc1c(CN2CCc3c(c(C(=O)NC4CCCC4)nn3CC(C)C)C2)c(=O)n(-c2ccccc2)n1C | -0.276 |
| Cc1ccnn1CCC(=O)N1CCc2c(cc(Cc3ccccc3F)c(=O)n2Cc2cccnc2)C1 | -0.461 |
| C=CCn1nc(C(=O)N2CCCCCC2)c2c1CCC(NCc1cc(-c3ccccc3)on1)C2 (stereo not given) | 0.236 |
| Cc1ccc2c(CC(=O)N3CC(=O)N(CC(C)C)CC(OCc4ccccn4)C3)cc(=O)oc2c1 (stereo not given) | 0.0342 |
| O=C(c1nn(Cc2ccncc2)c2c1CN(Cc1ccsc1)CC2)N1CCCC1 | 0.631 |
| O=C(Oc1ccccc1)N1CCN2C(=O)[C@@H]3C[C@@H](O)CN3C(=O)[C@H]2C1 | -0.267 |
| CC(C)[C@@H]1NC(=O)[C@@H]2C[C@H](NC(=O)c3cc(C(C)(C)C)nn3C)CN2C1=O | 0.0296 |
| COc1ccc(-c2[nH]ncc2CN2CCC3(CC2)C(=O)N(C(C)C)C(=O)N3CCC(C)C)cc1 | -0.0351 |
| CC(C)N1C(=O)N(C)C2(CCN(Cc3ccc4c(c3)Cc3ccccc3-4)CC2)C1=O | -0.55 |
| Cc1ccccc1CN[C@H]1C[C@H]2C(=O)N[C@@H]([C@@H](C)O)C(=O)N2C1 | -0.372 |

| Compound | z-score |
| --- | --- |
| CN1C(=O)N(CCCc2ccncc2)C(=O)C12CCN(C1CCSCC1)CC2 | -0.033 |
| Cn1c2c(cc(-c3ccc(OC(F)(F)F)cc3)c1=O)CN(C(=O)C1CC(=O)c3ccccc31)CC2 (stereo not given) | 0.643 |
| COc1ccc(C[C@@H]2NC(=O)[C@H]3CN(C(=O)Oc4ccc(Cl)cc4)CCN3C2=O)cc1 | 0.551 |
| O=c1c(-c2ccccc2Cl)cc2c(n1Cc1ccncc1)CCN(Cc1ccnc3ccccc13)C2 | -0.0903 |
| COC(=O)c1c(NC(C)=O)c2cc(NC3CCOCC3)cnc2n1CCc1ccc(OC)cc1 | 0.565 |
| O=C(Nc1ccccc1Cl)N[C@H]1C[C@H]2C(=O)N[C@H](Cc3ccc(O)cc3)C(=O)N2C1 | -0.509 |
| Cc1ccc(-c2cc(C(=O)NCC3CC3)cc(S(=O)(=O)N3CCOCC3)c2)s1 | 0.0847 |
| CCc1ccc(CNc2cnc3c(c2)c(NC(=O)c2cccnc2)c(C(=O)OC)n3CC(C)C)o1 | 4.55 |
| CC(C)C[C@@H]1NC(=O)[C@H]2CN(S(=O)(=O)c3cccc4ccccc34)CCN2C1=O | -0.159 |
| CCCCNC(=O)[C@@H]1C[C@H](CN2CCOCC2)CN(Cc2ccccc2)C1 | -0.282 |
| CC(C)C[C@H]1C(=O)N2CCN(Cc3cccc4ncccc34)C[C@@H]2C(=O)N1C | -0.107 |
| Cc1ccc(Cl)cc1NC(=O)N[C@H]1C[C@H]2C(=O)N[C@H](C(C)C)C(=O)N2C1 | 0.0408 |
| CN(C)c1cccc(NC(=O)c2cc(NCc3cnn(C)c3)cc(S(=O)(=O)N3CCCC3)c2)c1 | -0.862 |
| CN1CCCC1CCNC(=O)[C@H]1CNC[C@@H](COc2cccc(F)c2)C1 (stereo not given in full) | 0.269 |
| Cc1csc(SCC(=O)N2CCc3c(cc(-c4csc5ccccc45)c(=O)n3C)C2)n1 | 0.398 |
| Cc1nc(CN(C)C2CCc3c(c(C(=O)N(C)C)nn3CC3CCCCC3)C2)cs1 (stereo not given) | -0.141 |
| O=C(NCCn1ccnc1)c1cc(NCC2CC2)cc(S(=O)(=O)N2CCCC2)c1 | 0.62 |
| Cc1nnc(CN(C)C(=O)c2cc(-c3ccc(C)s3)cc(S(=O)(=O)N3CCOCC3)c2)o1 | -0.11 |
| CN(Cc1cscn1)C(=O)c1nn(CC2CC2)c2c1CN(C(=O)Cn1cnc3ccccc31)CC2 | -0.0924 |
| CC(C)N1CCN(C(=O)c2cc(-c3ccccc3)cc(S(=O)(=O)N3CCSCC3)c2)CC1 | -0.306 |

experiment: viability rescue of complex I mutant cybrids, primary screen, cell-based, galactose medium, ATP luminescence (AID 1645843); conditions: complex I mutant cybrid cells, 72 h, stronger effect = higher value;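 further: positive z means more ATP and so rescue of galactose-driven cybrid death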

| Compound | z-score |
| --- | --- |
| CCn1nc(C(=O)N2CCCCC2)c2c1CCC(NCc1ccc3c(c1)OCO3)C2 (stereo not given) | -1.14 (inactive) |
| CN(C)C1CCN(C(=O)c2cc(-c3ccccc3)cc(S(=O)(=O)N3CCSCC3)c2)C1 (stereo not given) | 0.465 (inactive) |
| COc1ccc(CCNC2CCc3c(c(C(=O)N(C)C)nn3CC3CCCCC3)C2)cc1 (stereo not given) | -1.19 (inactive) |
| COC1CN(C(=O)Cn2nc(-c3ccccc3)c3ccccc3c2=O)CC(=O)N(Cc2ccccc2)C1 (stereo not given) | 1.58 (inactive) |
| C=CCn1nc(C(=O)N2CCCC2)c2c1CCC(NCc1ccccc1OC(F)(F)F)C2 (stereo not given) | -0.3 (inactive) |
| COCCN1C(=O)N(C(C)C)C(=O)C12CCN(Cc1c(F)cccc1Cl)CC2 | 2.07 (inactive) |
| O=C1N[C@H](Cc2ccc(O)cc2)C(=O)N2CCN(C(=O)c3cccc4ccccc34)C[C@H]12 | -0.195 (inactive) |
| COCC(=O)Nc1c(C(=O)OC)n(CCC(C)C)c2ncc(NC(C)CCn3cccn3)cc12 (stereo not given) | -0.21 (inactive) |
| COc1cc(CN2CCc3c(cc(Cc4ccccc4C)c(=O)n3CC3CC3)C2)ccc1O | -1.32 (inactive) |
| COc1ccc(-c2cc3c(n(C)c2=O)CCN(C2CCSC2)C3)c2ccc(C)nc12 (stereo not given) | 1.09 (inactive) |
| Cc1c(CN2CCc3c(c(C(=O)NC4CCCC4)nn3CC(C)C)C2)c(=O)n(-c2ccccc2)n1C | 0.17 (inactive) |
| Cc1ccnn1CCC(=O)N1CCc2c(cc(Cc3ccccc3F)c(=O)n2Cc2cccnc2)C1 | 0.325 (inactive) |
| C=CCn1nc(C(=O)N2CCCCCC2)c2c1CCC(NCc1cc(-c3ccccc3)on1)C2 (stereo not given) | -1.62 (inactive) |
| Cc1ccc2c(CC(=O)N3CC(=O)N(CC(C)C)CC(OCc4ccccn4)C3)cc(=O)oc2c1 (stereo not given) | 0.435 (inactive) |
| O=C(c1nn(Cc2ccncc2)c2c1CN(Cc1ccsc1)CC2)N1CCCC1 | 0.36 (inactive) |
| O=C(Oc1ccccc1)N1CCN2C(=O)[C@@H]3C[C@@H](O)CN3C(=O)[C@H]2C1 | -0.655 (inactive) |
| CC(C)[C@@H]1NC(=O)[C@@H]2C[C@H](NC(=O)c3cc(C(C)(C)C)nn3C)CN2C1=O | -0.355 (inactive) |
| COc1ccc(-c2[nH]ncc2CN2CCC3(CC2)C(=O)N(C(C)C)C(=O)N3CCC(C)C)cc1 | 0.975 (inactive) |
| CC(C)N1C(=O)N(C)C2(CCN(Cc3ccc4c(c3)Cc3ccccc3-4)CC2)C1=O | 0.225 (inactive) |
| Cc1ccccc1CN[C@H]1C[C@H]2C(=O)N[C@@H]([C@@H](C)O)C(=O)N2C1 | 0.715 (inactive) |

| Compound | z-score |
| --- | --- |
| CN1C(=O)N(CCCc2ccncc2)C(=O)C12CCN(C1CCSCC1)CC2 | 1.08 (inactive) |
| Cn1c2c(cc(-c3ccc(OC(F)(F)F)cc3)c1=O)CN(C(=O)C1CC(=O)c3ccccc31)CC2 (stereo not given) | 0.305 (inactive) |
| COc1ccc(C[C@@H]2NC(=O)[C@H]3CN(C(=O)Oc4ccc(Cl)cc4)CCN3C2=O)cc1 | -1.58 (inactive) |
| O=c1c(-c2ccccc2Cl)cc2c(n1Cc1ccncc1)CCN(Cc1ccnc3ccccc13)C2 | 0.915 (inactive) |
| COC(=O)c1c(NC(C)=O)c2cc(NC3CCOCC3)cnc2n1CCc1ccc(OC)cc1 | 0.445 (inactive) |
| O=C(Nc1ccccc1Cl)N[C@H]1C[C@H]2C(=O)N[C@H](Cc3ccc(O)cc3)C(=O)N2C1 | -0.455 (inactive) |
| Cc1ccc(-c2cc(C(=O)NCC3CC3)cc(S(=O)(=O)N3CCOCC3)c2)s1 | 0.15 (inactive) |
| CCc1ccc(CNc2cnc3c(c2)c(NC(=O)c2cccnc2)c(C(=O)OC)n3CC(C)C)o1 | -1.67 (inactive) |
| CC(C)C[C@@H]1NC(=O)[C@H]2CN(S(=O)(=O)c3cccc4ccccc34)CCN2C1=O | -0.92 (inactive) |
| CCCCNC(=O)[C@@H]1C[C@H](CN2CCOCC2)CN(Cc2ccccc2)C1 | -0.205 (inactive) |
| CC(C)C[C@H]1C(=O)N2CCN(Cc3cccc4ncccc34)C[C@@H]2C(=O)N1C | -0.23 (inactive) |
| Cc1ccc(Cl)cc1NC(=O)N[C@H]1C[C@H]2C(=O)N[C@H](C(C)C)C(=O)N2C1 | -0.745 (inactive) |
| CN(C)c1cccc(NC(=O)c2cc(NCc3cnn(C)c3)cc(S(=O)(=O)N3CCCC3)c2)c1 | 0.265 (inactive) |
| CN1CCCC1CCNC(=O)[C@H]1CNC[C@@H](COc2cccc(F)c2)C1 (stereo not given in full) | 1.83 (inactive) |
| Cc1csc(SCC(=O)N2CCc3c(cc(-c4csc5ccccc45)c(=O)n3C)C2)n1 | 1.5 (inactive) |
| Cc1nc(CN(C)C2CCc3c(c(C(=O)N(C)C)nn3CC3CCCCC3)C2)cs1 (stereo not given) | 0.725 (inactive) |
| O=C(NCCn1ccnc1)c1cc(NCC2CC2)cc(S(=O)(=O)N2CCCC2)c1 | 1.69 (inactive) |
| Cc1nnc(CN(C)C(=O)c2cc(-c3ccc(C)s3)cc(S(=O)(=O)N3CCOCC3)c2)o1 | 0.29 (inactive) |
| CN(Cc1cscn1)C(=O)c1nn(CC2CC2)c2c1CN(C(=O)Cn1cnc3ccccc31)CC2 | -0.19 (inactive) |
| CC(C)N1CCN(C(=O)c2cc(-c3ccccc3)cc(S(=O)(=O)N3CCSCC3)c2)CC1 | 1.2 (inactive) |
